In PubChem BioAssay (Tox21):
“And” between values parts separate entries of the source, which are not always exact repeats. Identical values can stand only once. Results filed as inconclusive are left out. Where a structure was tested more than once in an assay, its records may differ in their call. The source made the active and inactive calls. Unless noted, calls follow the shape of the dose curve; as a rule, active = well fitted curve in the direction sought with a large enough effect in the repeat runs; inconclusive = weak or mixed curves; inactive = no such curve, though single readings can be large; an effect the other way counts as inactive or inconclusive.

Assays:
[1] = qHTS assay to identify small molecule agonists of the peroxisome proliferator-activated receptor delta (PPARd) signaling pathway - cell viability counter screen (AID 743211); also: nearly all actives have a fitted effect of over 55% in size; also: potency is read from the fitted curve at half-maximal effect
Summary of the method: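 Following 5 h plating at 37 C and 5% CO2, PPARd UAS-bla HEK293H cells took up test compounds for 17 h. Viability was quantified by luminescence 30 min after CellTiter-Glo addition at room temperature.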

[2] = qHTS assay to identify small molecule antagonists of the peroxisome proliferator-activated receptor delta (PPARd) signaling pathway - cell viability counter screen (AID 743213); also: nearly all actives have a fitted effect of over 50% in size; also: potency is read from the fitted curve at half-maximal effect
Summary of the method: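 Same-well viability: cells pre-incubated 5 h, dosed with compound plus 300 nM L165041, kept 17 h at 37 C, FRET substrate 2 h RT, then CellTiter-Glo 30 min RT and luminescence.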

[3] = molecular target: Bile acid receptor (Homo sapiens) (UniProt Q96RI1); experiment: qHTS assay to identify small molecule agonists of the farnesoid-X-receptor (FXR) signaling pathway (AID 743220; active = well fitted activation curve with a large enough effect in the signal ratio in the repeat runs, not every such curve was filed as active; the % refers to the signal ratio)
Summary of the method: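 Beta-lactamase reporter under UAS control in GeneBLAzer FXR HEK 293T cells (5000/well) measured with LiveBLAzer FRET substrate after 2 h at room temperature. Compound exposure lasted 16 h at 37C.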

[4] = molecular target: Vitamin D3 receptor (Homo sapiens) (UniProt P11473); experiment: qHTS assay to identify small molecule agonists of the vitamin D receptor (VDR) signaling pathway (AID 743222; calls by dose curve)
Summary of the method: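 VDR-bla cells were plated 4 h at 37C/5% CO2, then exposed to compounds in DMSO for 16 h. After LiveBLAzer B/G FRET substrate addition and 2 h at room temperature, beta-lactamase reporter fluorescence was read.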

[5] = qHTS assay to identify small molecule agonists of the vitamin D receptor (VDR) signaling pathway - cell viability counter screen (AID 743224); also: nearly all actives have a fitted effect of over 50% in size; also: potency is read from the fitted curve at half-maximal effect
Summary of the method: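 VDR-bla cells were preincubated 4 h at 37C/5% CO2, then exposed to compounds for 16 h. After the 2 h room-temperature bla FRET read, CellTiter-Glo was added to the same wells and luminescence read after 30 min.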

[6] = qHTS assay to identify small molecule antagonists of the vitamin D receptor (VDR) signaling pathway - cell viability counter screen (AID 743225); also: nearly all actives have a fitted effect of over 50% in size; also: potency is read from the fitted curve at half-maximal effect
Summary of the method: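 In this counter screen, VDR-bla HEK 293T cells receive test compound plus 3 nM final calcitriol for 16 h at 37C. Room-temperature steps of 2 h with the beta-lactamase substrate, then 30 min with CellTiter-Glo, precede the luminescence read.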

[7] = qHTS assay to identify small molecule agonists of the NFkB signaling pathway - cell viability counter screen (AID 1159515; calls by dose curve; also: nearly all actives have a fitted effect of over 55% in size; also: potency is read from the fitted curve at half-maximal effect)
Summary of the method: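 NFkB-bla ME-180 cells, 2,000/well, were plated overnight at 37 C, 5% CO2, then exposed to compounds in DMSO for 5 hr. After the bla FRET read, CellTiter-Glo was added to the same wells; luminescence was read after 30 min at room temperature.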

[8] = qHTS assay to identify small molecule antagonists of the retinoid-related orphan receptor gamma (ROR-gamma) signaling pathway - cell viability counter screen (AID 1159520); also: nearly all actives have a fitted effect of over 50% in size; also: potency is read from the fitted curve at half-maximal effect
Summary of the method: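 Tet-on ROR gamma CHO cells (1,000/well) were plated 4 hr, given compounds in DMSO for 2 hr at 37 C, then induced with 1 uM final doxycycline for 16 hr. Viability was read as ATP by CellTiter-Glo luminescence after 30 min.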

[9] = molecular target: Nuclear receptor ROR-gamma (Homo sapiens) (UniProt P51449); experiment: qHTS assay to identify small molecule antagonists of the retinoid-related orphan receptor gamma (ROR-gamma) signaling pathway (AID 1159521; also: nearly all actives have a fitted effect of over 50% in size; also: potency is read from the fitted curve at half-maximal effect)
Summary of the method: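 Screening format: cell-based luciferase reporter in CHO cells with doxycycline-inducible RORγ. Compound pre-exposure lasts 2 h, doxycycline is 1 uM final, induction runs 16 h at 37 C, and ONE-Glo luminescence is read.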

[10] = qHTS assay to identify small molecule antagonists of the farnesoid-X-receptor (FXR) signaling pathway - cell viability counter screen (AID 743221; active = well fitted cell-killing curve with a large enough effect in the repeat runs, not every such curve was filed as active; also: nearly all actives have a fitted effect of over 50% in size; also: potency is read from the fitted curve at half-maximal effect)
Summary of the method: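 Compound effects on cell number were measured as CellTiter-Glo luminescence in HEK 293T cells expressing FXR-UAS-bla, after 16 h at 37 C with 50 uM CDCA (final).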

[11] = qHTS assay to identify small molecule agonists of the AP-1 signaling pathway - cell viability counter screen (AID 1159525; calls by dose curve; also: nearly all actives have a fitted effect of over 55% in size; also: potency is read from the fitted curve at half-maximal effect)
Summary of the method: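 ME-180 AP-1-bla, 2500 cells/well, Opti-MEM + 0.5% dialyzed FBS; overnight 37 °C; cpd 15-pt titration, 5 h 37 °C; CellTiter-Glo 30 min RT; luminescence read; normalised to TOAB and DMSO controls.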

[12] = qHTS assay to identify small molecule agonists of the farnesoid-X-receptor (FXR) signaling pathway - cell viability counter screen (AID 743218); also: nearly all actives have a fitted effect of over 45% in size; also: potency is read from the fitted curve at half-maximal effect
Summary of the method: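 FXR-UAS-bla HEK 293T cells, plated 5 h at 37 C, were exposed to compounds for 16 h at 37 C. CellTiter-Glo was then added to the same wells as the bla readout; luminescence read after 30 min at room temperature.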

[13] = molecular target: Vitamin D3 receptor (Homo sapiens) (UniProt P11473); experiment: qHTS assay to identify small molecule antagonists of the vitamin D receptor (VDR) signaling pathway (AID 743223; active = well fitted inhibition curve with a large enough effect in the signal ratio in the repeat runs, not every such curve was filed as active; the % refers to the signal ratio; also: potency is read from the fitted curve at half-maximal effect)
Summary of the method: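 Beta-lactamase activity in VDR-bla cells is measured by FRET substrate fluorescence (2 h, room temperature) after cells spend 16 h at 37C with test compound and 3 nM final 1alpha,25-dihydroxyvitamin D3.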

[14] = molecular target: Peroxisome proliferator-activated receptor delta (Homo sapiens) (UniProt Q03181); experiment: qHTS assay to identify small molecule agonists of the peroxisome proliferator-activated receptor delta (PPARd) signaling pathway (AID 743212; calls by dose curve)
Summary of the method: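 A PPARd-bla HEK293H line with beta-lactamase under an Upstream Activator Sequence is treated with compounds at 37 C. Substrate loading for 2 h at room temperature precedes the fluorescence measurement.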

[15] = molecular target: Peroxisome proliferator-activated receptor delta (Homo sapiens) (UniProt Q03181); experiment: qHTS assay to identify small molecule antagonists of the peroxisome proliferator-activated receptor delta (PPARd) signaling pathway (AID 743215; active = well fitted inhibition curve with a large enough effect in the signal ratio in the repeat runs, not every such curve was filed as active; the % refers to the signal ratio;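 also: cells stimulated with agonist L165041 at 300 nM final during compound exposure; series mostly up to about 62 µM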)
Summary of the method: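 PPARd UAS-bla HEK293H cells were pre-incubated 5 h at 37 C, then given test compounds in DMSO plus agonist L165041 (300 nM final). After 17 h at 37 C, beta-lactamase FRET substrate was added; fluorescence read after 2 h at room temperature.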

[16] = molecular target: Bile acid receptor (Homo sapiens) (UniProt Q96RI1); experiment: qHTS assay to identify small molecule antagonists of the farnesoid-X-receptor (FXR) signaling pathway (AID 743217; active = well fitted inhibition curve with a large enough effect in the signal ratio in the repeat runs, not every such curve was filed as active; the % refers to the signal ratio)
Summary of the method: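 FXR-UAS-bla HEK 293T cells pre-incubated 5 h at 37 °C, then exposed to compounds with chenodeoxycholic acid (50 uM final) for 16 h at 37 °C. Beta-lactamase reporter read by LiveBLAzer B/G FRET substrate fluorescence after 2 h at room temperature.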

[17] = qHTS assay to identify small molecule agonists of the AP-1 signaling pathway (AID 1159526; calls by dose curve)
[18] = molecular target: Retinoic acid receptor RXR-alpha (Homo sapiens) (UniProt P19793); experiment: qHTS assay to identify small molecule agonists of the RXR signaling pathway (AID 1159527; calls by dose curve; also: nearly all actives have a fitted effect of over 35% in size)
Summary of the method: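 Fluorescence ratio readout (460 vs 530 nm) from GeneBLAzer RXR-alpha HEK 293T cells after 16 hr compound treatment; cells seeded 5 hr beforehand in low-serum, charcoal-stripped medium.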

Measured: Potency

Chain of Bile acid receptor (Homo sapiens) (Q96RI1 whole entry, looked up): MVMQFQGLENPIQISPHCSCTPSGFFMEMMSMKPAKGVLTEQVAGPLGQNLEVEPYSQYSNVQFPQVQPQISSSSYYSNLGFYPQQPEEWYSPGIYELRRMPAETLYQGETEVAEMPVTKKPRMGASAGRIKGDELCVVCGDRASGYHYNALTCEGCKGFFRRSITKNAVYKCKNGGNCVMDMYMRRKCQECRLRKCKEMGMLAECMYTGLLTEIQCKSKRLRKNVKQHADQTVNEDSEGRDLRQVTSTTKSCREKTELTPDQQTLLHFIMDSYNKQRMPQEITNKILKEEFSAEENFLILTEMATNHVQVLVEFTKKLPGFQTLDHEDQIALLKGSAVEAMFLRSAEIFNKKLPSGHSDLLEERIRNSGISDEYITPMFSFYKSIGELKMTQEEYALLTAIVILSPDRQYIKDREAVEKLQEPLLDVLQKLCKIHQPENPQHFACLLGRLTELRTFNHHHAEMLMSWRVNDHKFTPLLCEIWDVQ
Chain of Vitamin D3 receptor (Homo sapiens) (P11473 whole entry, looked up): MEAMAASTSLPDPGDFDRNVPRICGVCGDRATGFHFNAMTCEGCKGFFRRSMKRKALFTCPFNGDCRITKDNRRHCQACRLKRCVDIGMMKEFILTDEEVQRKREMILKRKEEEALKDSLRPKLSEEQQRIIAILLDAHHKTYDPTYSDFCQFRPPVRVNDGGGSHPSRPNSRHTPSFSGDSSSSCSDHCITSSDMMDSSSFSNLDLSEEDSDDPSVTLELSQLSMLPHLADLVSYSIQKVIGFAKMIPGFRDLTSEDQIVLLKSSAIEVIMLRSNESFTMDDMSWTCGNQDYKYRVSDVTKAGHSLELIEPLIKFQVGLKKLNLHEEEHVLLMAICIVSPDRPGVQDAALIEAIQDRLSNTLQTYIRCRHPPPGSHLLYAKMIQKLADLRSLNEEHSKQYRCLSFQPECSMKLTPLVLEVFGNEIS
Chain of Peroxisome proliferator-activated receptor delta (Homo sapiens) (Q03181 whole entry, looked up): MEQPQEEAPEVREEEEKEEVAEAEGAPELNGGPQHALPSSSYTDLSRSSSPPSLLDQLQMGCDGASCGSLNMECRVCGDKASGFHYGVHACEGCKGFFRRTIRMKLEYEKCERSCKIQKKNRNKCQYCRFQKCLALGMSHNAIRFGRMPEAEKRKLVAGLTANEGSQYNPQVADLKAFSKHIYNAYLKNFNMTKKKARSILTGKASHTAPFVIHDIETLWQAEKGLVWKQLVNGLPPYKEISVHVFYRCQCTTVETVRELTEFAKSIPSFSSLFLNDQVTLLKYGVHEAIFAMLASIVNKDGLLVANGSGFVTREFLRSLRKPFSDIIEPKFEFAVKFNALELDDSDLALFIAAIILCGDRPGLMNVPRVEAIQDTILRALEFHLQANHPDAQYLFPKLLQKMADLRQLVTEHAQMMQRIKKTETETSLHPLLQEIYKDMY
Chain of Retinoic acid receptor RXR-alpha (Homo sapiens) (P19793 whole entry, looked up): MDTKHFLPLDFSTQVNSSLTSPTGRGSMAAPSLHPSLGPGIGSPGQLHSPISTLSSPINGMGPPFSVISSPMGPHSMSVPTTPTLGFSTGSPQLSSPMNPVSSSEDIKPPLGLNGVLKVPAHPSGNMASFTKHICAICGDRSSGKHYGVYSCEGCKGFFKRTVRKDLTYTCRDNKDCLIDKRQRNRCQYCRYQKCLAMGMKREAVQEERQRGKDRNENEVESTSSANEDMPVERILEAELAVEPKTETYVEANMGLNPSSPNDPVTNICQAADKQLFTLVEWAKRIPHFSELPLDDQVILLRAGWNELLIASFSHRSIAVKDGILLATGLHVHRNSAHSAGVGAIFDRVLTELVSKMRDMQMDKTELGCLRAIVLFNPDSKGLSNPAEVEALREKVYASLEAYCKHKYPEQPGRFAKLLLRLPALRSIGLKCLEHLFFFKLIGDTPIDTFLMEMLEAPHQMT

O=C1C=CC(=O)N1
inactive: [3] | [4] | [7]
active: [1] 40 µM | [2] 44.8 µM | [5] 12.6 µM | [6] 35.6 µM | [8] 12.5 µM | [9] 5.59 µM

CSc1ccc(/C=C2/C(C)=C(CC(=O)O)c3cc(F)ccc32)cc1
inactive: [2] | [3] | [10] | [6] | [7] | [8] | [9] | [11]

CC(C)(C)c1ccc(C(=O)CCCN2CCC(OC(c3ccccc3)c3ccccc3)CC2)cc1
inactive: [3]
active: [2] 16.8 µM | [12] 26.6 µM | [7] 23.9 µM | [8] 21.1 µM | [9] 11.9 µM | [11] 15.1 µM

Cc1ccc(O)c2ncccc12
inactive: [3]
active: [1] 0.841 µM | [2] 1.19 µM | [5] 0.944 µM | [7] 6.01 µM | [8] 21.1 µM | [9] 15 µM | [11] 16.9 µM

Cc1cc(CCN2CCN(c3nsc4ccccc34)CC2)cc2c1NC(=O)CC2(C)C
active: [1] 21.9 µM | [2] 19.5 µM | [12] 21.9 µM | [10] 38.9 µM | [5] 17.4 µM | [6] 19.5 µM | [7] 54.9 µM | [8] 61.1 µM | [9] 9.69 µM | [11] 54.9 µM

CCC(C)Nc1ccc(NC(C)CC)cc1 (configuration not stated)
active: [1] 12.5 µM | [2] 22.3 µM | [12] 22.3 µM | [10] 35.3 µM | [6] 8.88 µM | [7] 44.5 µM | [8] 31.2 µM | [9] 27.8 µM
inactive: [3]

CN(C)C(=O)C1(N2CCCCC2)CCN(CC[C@@]2(c3ccc(Cl)c(Cl)c3)CN(C(=O)c3ccccc3)CCO2)CC1
inactive: [4]
active: [1] 11.5 µM | [2] 16.2 µM | [12] 16.2 µM | [10] 32.4 µM | [6] 22.9 µM | [7] 51.3 µM | [8] 50.9 µM | [9] 32.1 µM

Clc1ccccc1C(c1ccccc1)(c1ccccc1)n1ccnc1
24.3 µM (active) and inactive: [8]
21.9 µM (active) and inactive: [11]
inactive: [2] | [4] | [13] | [6] | [7]
active: [1] 54.9 µM | [12] 54.9 µM | [9] 2.73 µM and 7.5 µM

Cc1c(C)c2c(c(C)c1OC(=O)CCC(=O)O)CC[C@@](C)(CCC[C@H](C)CCC[C@H](C)CCCC(C)C)O2
active: [8] 27.6 µM | [9] 27.6 µM
inactive: [1] | [14] | [2] | [15] | [12] | [3] | [10] | [5] | [7]

C[C@H](CCC(=O)O)[C@H]1CC[C@H]2[C@@H]3CC[C@@H]4C[C@H](O)CC[C@]4(C)[C@H]3CC[C@]12C
inactive and 43.6 µM (active): [10]
inactive: [16] | [6] | [9]
active: [5] 24.5 µM | [7] 49 µM | [11] 48.8 µM
inactive and 54.9 µM (active): [1]
60.9 µM (active) and inactive: [8]

COc1ccc(-c2ccc3cc(C(=O)O)ccc3c2)cc1C12CC3CC(CC(C3)C1)C2
active: [12] 7.5 µM | [5] 23.7 µM | [7] 21.3 µM | [8] 29.8 µM
inactive: [13] | [6] | [11] | [17] | [18]

CC[C@@]1(O)C(=O)OCc2c1cc1n(c2=O)Cc2c-1nc1ccccc1c2/C=N/OC(C)(C)C
active: [1] 11.9 µM | [12] 13.3 µM | [8] 0.944 µM | [9] 15 µM
inactive: [7] | [11]

CC(C)(C)c1ccc(C(=O)O)cc1
not listed: [9] | [12] | [13] | [14] | [15]
inactive: all other assays above

CCCCCCCCCCCCCCCCCC[N+](C)(C)Cc1ccccc1
active: [1] 11.1 µM | [2] 13.9 µM | [12] 19.7 µM | [10] 27.8 µM | [13] 22.1 µM | [6] 7.84 µM | [7] 22.1 µM | [8] 27.6 µM | [9] 15.5 µM | [11] 39.3 µM

COc1cc(-c2nc(NC(=O)c3cc4cc(C)cc(C)c4n3CC(=O)O)sc2CCC2CCCCC2)c(OC)cc1Cl
active: [1] 10 µM | [2] 20.1 µM | [10] 14.2 µM | [5] 10 µM | [7] 10 µM | [8] 39.7 µM | [9] 19.9 µM | [11] 28.3 µM

Cc1cc(=O)oc2cc(N(C)C)ccc12
inactive: [1] | [2] | [12] | [10] | [6] | [7] | [8] | [9] | [11]

CC(C)OC(=O)c1cc2c(OCC(O)CNC(C)(C)C)cccc2[nH]1 (configuration not stated)
inactive: [2] | [4] | [5] | [7] | [8] | [11] | [17]

O=S1(=O)CC(Cl)(Cl)C(Cl)(Cl)C1
active: [1] 3.09 µM | [2] 3.89 µM | [12] 5.49 µM | [10] 9.77 µM | [13] 1.74 µM | [5] 2.19 µM | [6] 4.36 µM | [7] 5.49 µM | [8] 6.11 µM | [9] 2.17 µM | [11] 4.9 µM
inactive: [4]

CC[C@@]1(O)C(=O)OCc2c1cc1n(c2=O)Cc2cc3c(CN(C)C)c(O)ccc3nc2-1
active: [8] 2.11 µM
inactive: [7] | [11]
